Hits are enriched below; roughly 5.4% of the tested compounds scored in any of these assays.
IMPase cell inh – membrane-permeable compound that blocks inositol monophosphatase; P97697; CHO-M1 cells, IP1 accumulation, HTRF TR-FRET ratio; inhibition (IP1 accumulation), % at 46.1 µM; 120,000 tested, under 10 active; AID 901; active = well fitted curve in the direction sought with a large enough effect in the signal ratio, not every such curve was filed as active; inconclusive = small, poorly fitted or top-dose-only effect, or a change in a side signal; inactive = no such curve, though single readings can be large or run the other way; the % refers to the signal ratio;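 also: cells stimulated with carbachol in lithium chloride buffer; plate controls were DMSO basal wells for no effect and reference inhibitor wells for full effect; higher means more IMPase inhibition seen as more IP1 and lower FRET ratio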
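In this qHTS, compounds (final up to 46 uM) act on CHO-M1 cells that are then activated through the M1 receptor with carbachol, in pH 7.4 buffer containing 50 mM LiCl, for 30 min. IP1 accumulation is quantified by the IP-One immunoassay.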
ALOX15B inhib – blocks human 15-lipoxygenase 2 activity; O15296; purified 15hLO-2, xylenol orange hydroperoxide absorbance; Potency, µM (highest dose often 57.1 µM), inactives show top-dose activity change, negative = inhibition, hits mostly inhibitors; 110,000 compounds, 0.56% hits; also: potency is read from the fitted curve at half-maximal effect; nearly all actives have a fitted effect of over 60% in size
Target sequence (O15296 whole entry, looked up): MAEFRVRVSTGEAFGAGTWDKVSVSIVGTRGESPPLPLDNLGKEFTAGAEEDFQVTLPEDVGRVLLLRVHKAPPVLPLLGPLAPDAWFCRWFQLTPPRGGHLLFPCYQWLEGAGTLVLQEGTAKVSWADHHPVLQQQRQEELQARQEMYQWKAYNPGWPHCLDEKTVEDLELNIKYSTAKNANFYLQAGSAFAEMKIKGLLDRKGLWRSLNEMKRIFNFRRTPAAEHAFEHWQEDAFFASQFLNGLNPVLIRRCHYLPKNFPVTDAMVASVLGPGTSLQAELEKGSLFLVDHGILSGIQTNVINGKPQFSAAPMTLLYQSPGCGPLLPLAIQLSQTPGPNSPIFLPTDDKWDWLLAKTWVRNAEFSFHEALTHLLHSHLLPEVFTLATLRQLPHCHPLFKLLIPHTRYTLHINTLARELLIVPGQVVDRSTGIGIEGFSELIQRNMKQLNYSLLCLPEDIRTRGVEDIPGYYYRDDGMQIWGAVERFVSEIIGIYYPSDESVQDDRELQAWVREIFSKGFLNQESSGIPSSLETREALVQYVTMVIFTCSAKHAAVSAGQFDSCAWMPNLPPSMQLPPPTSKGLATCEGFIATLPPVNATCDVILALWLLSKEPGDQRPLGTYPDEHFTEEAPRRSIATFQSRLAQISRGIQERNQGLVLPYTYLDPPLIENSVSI
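Read-out: hydroperoxide product oxidises ferrous iron, measured as xylenol orange complex via the 573-to-405 nm absorbance ratio after 30 min. Reaction: 50 nM enzyme, 15 min compound preincubation, 45 uM arachidonic acid, 90 min RT, Hepes pH 7.5 with Triton X-100.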
HPGD inh – inhibitors of human 15-hydroxyprostaglandin dehydrogenase (HPGD); 150,000 compounds, 4.3% hits; P15428; Potency, µM, inactives show at the highest dose activity change, negative = inhibition, actives largely listed as inhibitors; purified HPGD, NADH fluorescence kinetic, PGE2 substrate; AID 894; active = well fitted inhibition curve with a large enough effect, not every such curve was filed as active; inconclusive = small, poorly fitted or top-dose-only effect, or another doubt; inactive = no such curve, though single readings can be large or run the other way; also: potency is read from the fitted curve at half-maximal effect
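NADH formation kinetics: reaction with 30 uM PGE2 and 1 mM NAD+ (final), 20 nM enzyme, Tris-HCl pH 8 with Tween 20, after 15 min compound preincubation at room temperature. Fluorescence change, last versus first of five reads.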
IMPase Li inh – cell-permeable IMPase inhibitors with lithium potentiation | CHO-M1 cells, IP1 TR-FRET (IP-One), carbachol + lithium | Potency, µM (top dose mostly 59.4 µM), without a hit: at the highest dose activity, negative = IMPase inhibition, actives largely listed as inhibitors | 210,000 compounds, 0.35% hits;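 also: IP1 builds up when IMPase is blocked and the TR-FRET signal falls; potency is read from the fitted curve at half-maximal effect; plate controls were basal vehicle for no effect and high inhibitor control for full effect; nearly all actives have a fitted effect of over 50% in size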
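Readout is a homogeneous TR-FRET IP1 immunoassay (Ex 320, Em 665 and 620), where raised cytosolic IP1 lowers signal. Cells were CHO-M1 treated 30 min at 37C with test compounds plus a little lithium; AC50 values came from Hill-equation fitting.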
12-hLO inh – 12-hLO (ALOX12) enzyme inhibition. AID 1452. 150,000 compounds, 0.12% hits. purified 12-hLO, xylenol orange hydroperoxide absorbance. Potency, µM (top dose mostly 57.1 µM), for inactives: at the highest dose activity change, negative = inhibition, hits mostly inhibitors; also: potency is read from the fitted curve at half-maximal effect; nearly all actives have a fitted effect of over 55% in size
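150 nM 12hLO, 25 mM Hepes pH 7.0 + 0.01% Triton X-100; cpd preinc 15 min RT; 40 uM arachidonic acid, 30 min RT; Fe-XO 30 min; A573/A405 ratio as read-out.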
PNC assembly inh – perinucleolar compartment assembly inhibition; PC3M PTB-GFP, PNC prevalence imaging, 16 h; stronger effect = lower value; activity change (PNC), negative = inhibition, % at 10 µM; 140,000 compounds, 3.1% hits;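 active = readout at or below -70, meaning at least 70% loss of cells showing the perinucleolar compartment, a nuclear body marking cancer cells; inconclusive = readout between -30 and a set limit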;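 also: plate controls were DMSO wells for no effect and camptothecin positive control wells for full effect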
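Compounds are pinned in duplicate onto adhered PC3M cells stably expressing GFP-tagged PTB and incubated 16 h at 37 C. Cells are then fixed, nuclei stained with Hoechst, and PNC-positive cells counted.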
* = called active by the depositor; ? = inconclusive; nt = no result shown; [ ] = another dose, or the depositor's remark. Unless noted, calls follow the shape of the dose curve; as a rule, active = well fitted curve in the direction sought with a large enough effect; inconclusive = small, poorly fitted or top-dose-only effect, or another doubt; inactive = no such curve, though single readings can be large; an effect the other way counts as inactive or inconclusive. Unless noted, % is scaled to controls: 0 for no effect and ±100 for the full control effect.

SMILES | IMPase cell inh | ALOX15B inhib | HPGD inh | IMPase Li inh | 12-hLO inh | PNC assembly inh
COc1cc(-c2c(C#N)c(N)nc3c2CCCC3)cc(OC)c1OC | -9 | nt | -19% | -2% | 1% | -100*
CCn1c(/C=C/Nc2ccccc2)[n+](CC)c2cc(Cl)c(Cl)cc21 | nt | nt | -2% | 16% | -1% | -96*
Fc1ccc(-c2n[nH]c(=S)n2-c2ccc3c(c2)OCCO3)cc1 | nt | nt | nt | -3% | nt | nt
CN(C)c1ccc(N=Nc2ccccc2C(=O)OCC(=O)NC2CCCC2)cc1 | -1 | nt | nt | nt | -4% | -115*
CCc1ccc(-c2cc(C(=O)Nn3cnnc3)c3ccccc3n2)cc1 | 15 | -5% | -22% | -7%[38.3 µM] | 1% | -82*
COC(=O)c1ccc2nc(-c3ccc(S(C)(=O)=O)cc3)cn2c1 | nt | nt | nt | 11µM* | nt | nt
COCC(=O)Nc1ccc(OC)c(Cl)c1 | nt | nt | nt | 2% | nt | nt
COc1ccc2ccccc2c1C1CC(=O)N2CN(C3CCCCC3)CSC2=C1C#N (centres undefined) | 4 | ? | 18µM* | 6%[38.3 µM] | -22% | -1
COc1ccccc1N=C1SC(C(=O)Nc2ccc(F)cc2)CC(=O)N1C (centres undefined) | -14 | nt | -6% | -5% | -1% | -100*
C=CCC(C)(O)C#Cc1ccccc1 (centres undefined) | nt | nt | -11% | -9% | 4% | nt
CN1CC(O)C2=CC(=O)C(=O)C=C21 (centres undefined) | nt | nt | nt | 7% | nt | nt
NC(=S)c1ccc[n+]([C@@H]2O[C@@H](COP(=O)([O-])OP(=O)(O)OC[C@H]3O[C@@H](n4cnc5c(N)ncnc54)[C@H](OP(=O)(O)O)[C@H]3O)C(O)C2O)c1 (some centres undefined) | nt | nt | ? | -11% | nt | nt
CC(=O)OCC1=C(C(=O)O)N2C(=O)C(NC(=O)Cc3cccs3)C2SC1 (centres undefined) | nt | -2% | 20µM* | 2% | -3% | nt
COc1ccc2c3c(ccc2c1)N[C@H](C(=O)O)CC3 | nt | -5%[11.4 µM] | ? | 1% | 4%[11.4 µM] | nt
CCOC(=O)c1sc2nc(CC(=O)OC)nc(N3CCN(c4ccc(OC)cc4)CC3)c2c1C | 1 | 20% | -11% | 62%[38.3 µM] | -3% | -100*
Cc1cc(C)cc(NC(=S)NCC2CCCO2)c1 (centres undefined) | 10 | -17% | 14µM* | -19%[38.3 µM] | -9% | ?
Cn1c(=O)c2c(nc(C(=N)SCC(=O)O)n2C)n(C)c1=O | nt | -4%[11.4 µM] | -27% | -6% | -4%[11.4 µM] | nt
N[C@@H](CCS(=O)O)C(=O)O | nt | nt | nt | -9% | nt | nt
CC(=O)C1=C(C)NC(SCC(=O)c2ccc(Cl)cc2Cl)=C(C#N)C1c1ccco1 (centres undefined) | 8 | -27% | ? | 4%[38.3 µM] | ? | ?
CC(=O)c1ccsc1-c1c(C)cc2oc(=O)cc(-c3ccccc3)c2c1C | nt | -19%[0.0915 µM] | 40µM* | 15% | -3%[0.00818 µM] | nt
CCOC(=O)C(=O)Nc1nnc(CCc2ccccc2)s1 | 1 | nt | -8% | -10% | -1% | -100*
N#C/C(=C\c1cccc([N+](=O)[O-])c1)c1nnc2n1CCCCC2 | nt | nt | 32µM* | 10% | -4% | 32
NNC(=O)CS(=O)(=O)Nc1ncccn1 | nt | -2%[11.4 µM] | -8% | -8% | 3%[11.4 µM] | nt
CCOC(=O)c1c(C)nc(SCC(N)=O)c(C#N)c1-c1ccccc1 | nt | nt | 0% | 0% | -4% | -114*
CCN1/C(=C/c2ccc3cc(C)ccc3[n+]2CC)Sc2cc(C)c(C)cc21 | nt | nt | nt | -17% | nt | nt
O=C(O)CCC(=O)c1ccc[nH]1 | nt | 0%[11.4 µM] | 1% | -8% | 2%[11.4 µM] | nt
COc1cc(C2NC(=O)C(C#N)=C(S)N2c2ccc(C)cc2)ccc1OC(C)C (centres undefined) | 6 | -18% | 25µM* | 51%[38.3 µM] | ? | ?
Cc1ccnc(SCC(=O)c2ccc(Br)cc2)c1C#N | nt | nt | 28µM* | 9% | -8% | 41
O=c1nc2s/c(=C\c3ccc(-c4ccccc4[N+](=O)[O-])o3)c(=O)n2nc1-c1ccccc1 | nt | nt | 7.9µM* | 4% | -19% | ?

Screening data (PubChem)
